Compound activity deposited in PubChem by Broad Institute.
Pf Dd2 inh – P. falciparum Dd2 growth inhibitors, primary screen, SYBR Green fluorescence, single dose replicates; 72 h; active compounds read low; activity change, % at 10 µM; 2.3% of 94,000 active; AID 1159554, 2015; in the data active = activity change below about -80%; inconclusive = no clear call, values can overlap the other calls
T cruzi growth-1 – T. cruzi intracellular proliferation inhibitors, primary screen, cell-based, beta-gal Tulahuen parasites, NIH3T3 host, luminescence | T. cruzi beta-gal in NIH3T3, GalScreen luminescence, 90 h | inhibition, % at 8.34 µM | 5.9% of 77,000 active | AID 624255, 2012;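 active = mean inhibition above about 93%, with at least 55% of replicates each passing it, limit read from the data, passing the limit was not always enough; inconclusive = only one of those two conditions holds; inactive = neither condition holds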
C diff HTS – C. difficile growth inhibitors, primary screen, HTS. Clostridium difficile clinical isolate growth, OD600, 24 h; active compounds read low. growth activity, negative = inhibition, % at 16 µg/mL (by protocol). 0.25% of 86,000 active;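 active = mean growth activity at or below -80% and every replicate also at or below -80%; inconclusive = mean at or below -80% but some replicate above -80%; inactive = mean growth activity above -80%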;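 note: 0% = DMSO wells and -100% = levofloxacin 16 µg/mL wells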
T cruzi growth-2 – T. cruzi intracellular proliferation inhibitors, confirmation, cell-based, NIH3T3 host, beta-gal parasite, luminescence, cherry-pick; shares compounds with T cruzi growth-1; T. cruzi beta-gal in NIH3T3, GalScreen luminescence, 90 h; inhibition, % at 8.35 µM; 72% of 5,600 active; AID 651739, 2012;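 active = mean replicate inhibition above about 95% and at least 55% of replicates individually reaching it, limit read from the data; inconclusive = only one of the two criteria is met; inactive = neither criterion is met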
T cruzi growth-3 – inhibitors of intracellular T. cruzi replication, confirmation, NIH3T3 host cells, beta-gal parasites, cherry-pick, set 2 | shares compounds with T cruzi growth-1 | 21% of 5,600 active | inhibition, % at 2.09 µM | T. cruzi beta-gal in NIH3T3, GalScreen luminescence, 90 h | AID 651740, 2012;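 active = mean inhibition above about 95%, with at least 55% of replicates also reaching it, limit read from the data; inconclusive = meets just one of the two conditions; inactive = meets neither condition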;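 note: plate controls were neutral control median for no effect and positive control median for full effect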
3T3 cytotox – cytotoxicity in mouse NIH/3T3 fibroblasts, confirmation, cytotoxicity control for T. cruzi proliferation inhibitor project, cell-based, cherry-pick, single point; cytotoxicity (signal decrease), % at 8.35 µM; 14% of 5,600 active; NIH/3T3 viability, CellTiter-Glo ATP luminescence, 90 h; shares compounds with T cruzi growth-1;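 active = mean signal decrease across replicates above about 35% based on untreated-well scatter, with enough replicates individually passing, limit read from the data; inconclusive = no rule stated though some were filed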;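 note: 0% = median of neutral control wells and 100% = median of positive control wells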
NIH3T3 tox 2 – NIH/3T3 fibroblast cytotoxicity, confirmation, cytotoxicity control, cell-based, cherry-pick, single point, set 2; inhibition, % at 24.9 µM; NIH/3T3 viability, CellTiter-Glo ATP luminescence, 90 h; 56% of 5,600 active; shares compounds with T cruzi growth-1; AID 651744, 2012;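 active = mean loss of cell viability signal at or above a set limit, and enough replicates individually reaching it; inconclusive = meets only the mean limit or only the replicate share; inactive = meets neither condition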;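 note: 0% = median of neutral control wells and 100% = median of positive control wells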
* = called active by the depositor; ? = inconclusive; / = no result given. Compounds with a hit are over-represented: about 6.7% of the library has one in this group of screens.

SMILES	Pf Dd2 inh	T cruzi growth-1	C diff HTS	T cruzi growth-2	T cruzi growth-3	3T3 cytotox	NIH3T3 tox 2
CCC(=O)N1[C@@H](CO)[C@@H](c2ccccc2)[C@@H]1CN(CC)C(=O)NC1CCCC1	-73	56	3	/	/	/	/
C[C@H]1CN([C@@H](C)CO)C(=O)c2cc(C#Cc3ccncc3)cnc2O[C@H]1CN(C)CC1CCCC1	21	/	9	/	/	/	/
C[C@H](CO)N1C[C@H](C)[C@H](CN(C)C(=O)Nc2ccc(F)cc2)Oc2c(NC(=O)Nc3cccc4ccccc34)cccc2C1=O	-77	?	-6	109*	94	37*	95*
C[C@@H]1CCCCO[C@@H](CN(C)C(=O)CCC(F)(F)F)[C@@H](C)CN([C@H](C)CO)C(=O)c2cc(NS(=O)(=O)c3ccc(Cl)cc3)ccc2O1	-11	85	-1	/	/	/	/
Cc1ccccc1S(=O)(=O)N1CCCCN2[C@H](CO)[C@@H](c3ccc(-c4ccccc4)cc3)[C@H]2C1	-30	93	23	/	/	/	/
C/C=C/c1ccc([C@@H]2[C@H]3CN(S(=O)(=O)c4ccccc4)CCCCN3[C@H]2CO)cc1	1	84	-7	/	/	/	/
Cc1noc(C)c1S(=O)(=O)Nc1ccc2c(c1)CC(=O)N([C@@H](C)CO)C[C@@H](C)[C@@H](CN(C)C(=O)NC1CCCCC1)O2	-13	-5	3	/	/	/	/
CCNC(=O)C[C@@H]1CC[C@H]2[C@@H](COC[C@@H](O)CN2C(=O)Nc2ccc(Cl)c(Cl)c2)O1	4	11	/	/	/	/	/
O=C(Nc1ccc(F)cc1)N1CCCCN2[C@@H](CO)[C@H](c3ccc(C#Cc4ccccn4)cc3)[C@@H]2C1	-70	123*	6	107*	75	-14	6
O=S(=O)(c1ccccc1)N1CC[C@@H]2[C@H](CO)Nc3ccc(C#Cc4cccc(F)c4)cc3[C@@H]21	-26	?	32	101*	111*	46*	59*
CCCN1C[C@@H](C)[C@@H](OC)CN(C)C(=O)c2ccc(NC(=O)Nc3ccccc3F)cc2OC[C@H]1C	-30	0	/	/	/	/	/
C[C@H]1CN([C@@H](C)CO)C(=O)c2cccc(NC(=O)c3ccc(-c4nccs4)cc3)c2O[C@H]1CN(C)Cc1ccc(Oc2ccccc2)cc1	-35	1	/	/	/	/	/
Cc1cccc(-c2ccc([C@@H]3[C@H]4CN(C(=O)Cc5ccccn5)CC(=O)N4[C@H]3CO)cc2)c1	-12	/	4	/	/	/	/
CNC(=O)C[C@@H]1CC[C@@H]2[C@H](COc3ccc(NC(=O)Nc4ccccc4F)cc3C(=O)N2C)O1	-31	38	7	/	/	/	/
CC(C)C#Cc1cnc2c(c1)C(=O)N([C@@H](C)CO)C[C@H](C)[C@H](CN(C)C(=O)c1ccccc1F)O2	7	73	-2	/	/	/	/
C[C@@H]1CN([C@H](C)CO)C(=O)c2cc(-c3ccncc3)cnc2O[C@@H]1CN(C)C(=O)C1CCC1	27	40	/	/	/	/	/
CCCC#Cc1cnc2c(c1)C(=O)N([C@@H](C)CO)C[C@@H](C)[C@@H](CN(C)C(=O)C1CCCCC1)O2	-32	-100	4	/	/	/	/
COCC(=O)Nc1ccc2c(c1)OC[C@H](C)N(Cc1ccccc1OC)C[C@H](C)[C@@H](OC)CN(C)C2=O	-13	/	7	/	/	/	/
OC[C@@H]1Nc2ccc(C#Cc3ccc(F)cc3)cc2[C@H]2[C@@H]1CCN2Cc1ccc2c(c1)OCO2	-71	142*	-3	109*	108*	41*	104*
C[C@@H]1CN([C@@H](C)CO)C(=O)c2cc(NC(=O)c3ccccc3)ccc2O[C@@H](C)CCCCO[C@@H]1CN(C)C(=O)Nc1ccc(C(F)(F)F)cc1	-87*	?	-10	104*	101*	34	80*
CN(C)C(=O)c1cccc(-c2ccc3c(c2)[C@@H]2[C@@H](CCN2C(=O)Cc2ccccn2)[C@@H](CO)N3C)c1	-20	27	6	/	/	/	/
C[C@@H]1CCCCO[C@H](CN(C)C(=O)C2CCCCC2)[C@H](C)CN([C@@H](C)CO)C(=O)c2cc(NS(C)(=O)=O)ccc2O1	-4	100*	-4	12	-38	-11	9
O=C(Nc1ccccc1F)N1CCCCN2[C@H](C1)[C@@H](c1ccc(C#Cc3cccnc3)cc1)[C@@H]2CO	-14	104*	3	106*	39	26	65*
O=C(C1CC1)N1CC2(C1)[C@H](c1ccccc1)[C@@H](CO)N2Cc1cncnc1	17	/	-6	/	/	/	/
O=C(CN1CCOCC1)N1CCCCN2[C@H](CO)[C@H](c3ccc(/C=C/c4ccccc4)cc3)[C@H]2C1	-71	100*	-5	97*	62	25	105*
SMILES	Pf Dd2 inh	T cruzi growth-1	C diff HTS	T cruzi growth-2	T cruzi growth-3	3T3 cytotox	NIH3T3 tox 2
CC(C)NC(=O)N1CCCCN2[C@H](CO)[C@@H](c3ccc(C#Cc4ccccc4)cc3)[C@@H]2C1	8	101*	32	107*	91	30	105*
COc1ccc(C#Cc2ccc3c(c2)O[C@H](CN(C)C)[C@@H](C)CN([C@@H](C)CO)S3(=O)=O)cc1	-51	?	1	109*	77	15	103*
C[C@@H]1CN([C@H](C)CO)C(=O)c2cccc(NC(=O)c3ccncc3)c2O[C@@H]1CN(C)CC1CC1	36	-11	-1	/	/	/	/
COCC(=O)Nc1ccc2c(c1)[C@@H]1C[C@H](CC(=O)NCc3ccccc3F)O[C@@H](CO)[C@@H]1O2	1	12	/	/	/	/	/
COCCNC[C@H]1[C@@H](c2ccccc2)[C@@H](CO)N1c1nc(C)c(C)s1	-8	103*	7	83	39	-35	-7
C[C@@H]1CN([C@H](C)CO)C(=O)c2cc(NC(=O)NC3CCCCC3)ccc2O[C@@H]1CN(C)Cc1ccc(-c2ccccc2)cc1	14	48	-1	/	/	/	/
C[C@@H]1CCCCO[C@@H](CN(C)C)[C@@H](C)CN([C@@H](C)CO)C(=O)c2cc(NS(=O)(=O)c3cccs3)ccc2O1	11	51	2	/	/	/	/
